Compound activity (PubChem)
Most compounds without a hit are left out; they make up all but 3.9% or so of the library.
BoNT-F LC inh: BoNT F light chain protease inhibition; actives 0.22% (n = 360,000); Multiplex microsphere protease cleavage assay, flow cytometry; inhibition, % at 10 µM; AID 588497; in the data active = inhibition above about 35%, passing the limit was not always enough; inconclusive = no clear call, values can overlap the other calls; note: plate controls were buffer without enzyme for full effect and enzyme alone for no effect
CCHFV vOTU inh: CCHFV vOTU protease inhibition; inhibition, % at 11.5 µM; actives 0.55% (n = 370,000); Pep-AMC fluorescence; in the data active = inhibition above about 30%; note: 0% = vehicle wells with enzyme and 100% = no enzyme wells
Anthrax LF inh2: blocks Bacillus anthracis lethal factor protease | P15917 | multiplex microsphere protease cleavage assay, LF | inhibition, % at 10 µM | actives 0.12% (n = 360,000) | AID 588501; note: plate controls were buffer without enzyme for full effect and enzyme alone for no effect
Autofluor counter: compound fluorescence in toxin protease inhibitor counterscreen | compound autofluorescence counterscreen, microsphere flow cytometry; hits give high values | fluorescence intensity (no concentration beside the values) | actives 3.1% (n = 360,000) | AID 624483; in the data active = fluorescence intensity above about 16000; inconclusive = no clear call, values can overlap the other calls
3CLpro inhibitor: SARS-CoV 3CLpro protease inhibition. P0C6X7. recombinant SARS-CoV 3CLpro, quenched FRET peptide cleavage. inhibition, % at 6 µM. actives 0.14% (n = 290,000). AID 1706; in the data active = inhibition above about 12%
BoNT A protease: blocks Botulinum neurotoxin A light chain protease. multiplex microsphere protease substrate cleavage, flow cytometry. AID 588499. actives 0.17% (n = 360,000). inhibition, % at 10 µM; note: plate controls were buffer without enzyme for full effect and enzyme alone for no effect
* = called active by the depositor; u = inconclusive; x = no result shown. Cut-off read from the data, not from the text of the source, unless noted: active = inhibition above about 30%; inconclusive = no clear call, values can overlap the other calls; inactive = below that.

SMILES	BoNT-F LC inh	CCHFV vOTU inh	Anthrax LF inh2	Autofluor counter	3CLpro inhibitor	BoNT A protease
COCCNC(=O)C[C@H]1CC[C@H]2[C@@H](COc3ccc(NS(=O)(=O)c4ccc(Cl)cc4)cc3C(=O)N2C)O1	x	7	x	x	x	x
CCOc1ccc(OCC)c(NC(=O)CSc2nc3c(c(=O)n(C)c(=O)n3C)n2CC)c1	-1	4	-2	19457*	-2	0
Fc1ccc(C2=Nc3cccc4cccc(c34)N2)cc1	-6	2	-1	1976	-1	-1
CNC(=O)C1CC(=O)N(Cc2ccccc2)C(=Nc2ccc(OC)cc2)S1 (centres undefined)	-4	-9	-1	23832*	0	u
CN1C(=O)C(=Cc2ccc(N3CCCCCC3)o2)C(=O)N(C)C1=S	197*	8	30*	14036	1	27
CN(C)CCCN1C(=O)c2oc3ccccc3c(=O)c2C1c1cccs1 (centres undefined)	7	0	-9	18317*	-3	8
CCOC(=O)C1CCCN(C(=O)N2CCOCC2)C1 (centres undefined)	-1	0	-2	19919*	1	u
O=C(NCc1cccs1)c1cc(-c2cccs2)on1	6	-9	-1	22229*	1	4
Cc1cccc(OCC(=O)Nc2ccccc2N2CCN(C)CC2)c1	-4	10	-2	4281	-4	2
Cc1cccc(Cn2cc(COC(=O)NCC(C)C)nn2)c1	x	-7	x	x	x	x
Cc1cc(Oc2cccc3c2S(=O)(=O)N([C@H](C)c2ccccc2)C[C@@H](COCc2ccccc2)O3)cc(C)c1C	x	-5	x	x	x	x
O=C(NCCCN1CCOCC1)c1ccc(CS(=O)(=O)Cc2ccc(Cl)cc2)o1	-6	-20	-3	20919*	2	-3
Cc1ccc(N(C(=O)Cn2nnc(-c3cccs3)n2)C(C(=O)NC2CCCC2)c2ccncc2)cc1 (centres undefined)	-3	-7	-1	22784*	1	-2
c1coc(-c2nn3c(-c4ccco4)nnc3s2)c1	x	-5	x	x	6	x
Cc1cc(-n2c(=O)c(C#N)cc3c(=O)n4ccccc4nc32)no1	3	-298	-1	8488	-2	0
O=C(CCCCCN1C(=O)C2C3C=CC(C3)C2C1=O)Nc1cc(F)cc(F)c1 (centres undefined)	x	3	x	x	x	x
O=S(=O)(NCc1ccco1)c1ccc(S(=O)(=O)N2CCCCC2)cc1	-4	x	-6	23145*	2	-1
C=CCN(CC#CCN(C)C(=O)c1cccn1C(=O)OC(C)(C)C)Cc1ccc(OC)cc1OC	x	22	x	x	x	x
CCCCNS(=O)(=O)/C=C/c1cc(C)ccc1CNC(=O)OC(C)(C)C	x	5	x	x	x	x
COc1ccc2c(c1)CCCN2C(=O)C1CCCN(S(=O)(=O)c2ccccc2)C1 (centres undefined)	x	4	x	x	x	x
O=C(NCc1ccccc1)Oc1cccc(Cl)c1	0	-3	0	19856*	-3	2
C=CCN1C(=O)[C@H](CC(=O)NCc2cccs2)[C@@]2(C(=O)OCC)CCCC=C12	x	-1	x	x	x	x
CN(c1ccc(O)cc1)c1nc(-c2cccs2)cs1	-1	-11	-1	4064	5	-1
CCCn1c(SCC(=O)c2c(N)n(C3CC3)c(=O)[nH]c2=O)nnc1-c1ccncc1	x	8	x	x	x	x
O=C(CSc1nnc(-c2cccnc2)n1-c1ccccc1)c1ccccc1Cl	x	-1	x	x	x	x
SMILES	BoNT-F LC inh	CCHFV vOTU inh	Anthrax LF inh2	Autofluor counter	3CLpro inhibitor	BoNT A protease
COC(=O)[C@]12C[C@H](CC(=O)N3CCCCC3)C(=O)N(Cc3ccco3)C1=C[C@H](COCc1ccccc1)O[C@@H]2C	x	-1	x	x	x	x
Cc1cc2nc(-c3cccc(Cl)c3)c(Cc3ccccc3)n2c(C)c1Br	-6	x	-1	6508	x	1
O=C(Nc1nc(COc2ccccc2)cs1)C12CC3CC(CC(C3)C1)C2	-6	4	-2	24492*	-8	-6
Cc1ccc(/C=N/n2nnnc2N)o1	0	5	-3	5678	-4	0
O=C(N/N=C/c1ccc(Cl)c([N+](=O)[O-])c1)c1ccc2nc[nH]c2c1	0	12	0	2851	1	1
CCN1C(=O)CSc2ccc(C(=O)OC)cc21	-7	2	-3	5924	1	0
COc1ccc(CNC(=O)Cn2nc(C(F)(F)F)c3c2CCC3)cc1	-5	9	-17	8974	-2	0
O=C(OCC(=O)N1CCN(C(=O)c2ccco2)CC1)c1cc(-c2cccc(Br)c2)nc2ccccc12	-6	2	-3	24517*	1	-1
N#C/C(=C/c1ccc(C(=O)O)cc1)C(=O)NCc1ccccc1	-9	-11	-2	17589*	-7	u
COc1ccc(S[C@]2(C(=O)NCc3ccccc3)CC(=O)N[C@@H]2c2ccc(OC)cc2)cc1	x	13	x	x	x	x
CCCCCCCCN1C(=O)C(O)=C(C(C)=O)C1c1ccccn1 (centres undefined)	-45	1	-5	31940*	-1	-26
CCOC(=O)CC(=O)CSc1ccc2nnc(-c3ccc(C)cc3)n2n1	4	-6	-7	22080*	1	2
COc1ccc(C2N(S(=O)(=O)c3ccccc3)CCN2S(=O)(=O)c2ccc(C)cc2)cc1 (centres undefined)	14	23	-19	17266*	-2	14
CCC/C(=C1/c2ccccc2C(=O)N1c1ccccc1)c1c(C)noc1C	x	6	x	x	x	x
Cc1c(NC(C)c2ccccc2O)c(=O)n(-c2ccccc2)n1C (centres undefined)	-1	5	-2	24008*	-4	-1
Cc1ccc(CSCc2nc3ccccc3[nH]2)cc1	-4	8	-3	3450	0	0
COc1ccc(CCn2c(SCC(=O)Nc3cc(C)on3)nc3ccccc3c2=O)cc1OC	-6	0	-12	9724	5	-1
CC(=O)Nc1ccc2c(c1)C(=O)N(C)[C@H]1CC[C@H](CC(=O)NCc3ccc(F)cc3)O[C@@H]1CO2	x	6	x	x	x	x
COc1ccc(Cn2ccc3ccc(-c4ccc5ccn(Cc6cccc(F)c6)c5c4)cc32)cc1	x	8	x	x	x	x
Cc1cccc(NC(=O)c2cc(S(=O)(=O)NCc3ccco3)ccc2F)c1C	1	7	1	23011*	-5	2
O=C(CSc1nc2ccccc2s1)NC(=O)NCc1ccco1	0	8	-10	22313*	7	0
CC1CN(c2nc3ccccc3nc2C(C#N)C(=O)OC2CCCCC2)CC(C)O1 (centres undefined)	3	4	16	21164*	-1	u
CCOC(=O)C1CCN(S(=O)(=O)c2ccc(NC(=O)OC)cc2)CC1	-11	0	0	3158	-7	1
Cc1cc(N2CCN(CC(C)(C)O)C[C@@H]2C)ccc1N1CCN(CC(C)(C)O)[C@H](C)C1	x	23	x	x	x	x
CS(=O)(=O)N(CC(=O)N1CCC(C(N)=O)CC1)c1ccc(Oc2ccccc2)cc1	-7	-1	0	2980	-1	-1
COC(=O)c1ccccc1NC(=O)C1CCC(=O)N1S(=O)(=O)c1ccc(C)cc1 (centres undefined)	1	-4	0	16363*	1	u
O=C(NCCO)C1(c2ccc(Cl)cc2)CCCC1	-2	0	-2	24150*	5	-2
COc1ccc(-c2nn3c(-c4ccccc4)nnc3s2)cc1	0	8	0	20178*	-4	0
